Data: paper PMC4552634, “A New Set of Chemical Starting Points with Plasmodium falciparum Transmission-Blocking Potential for Antimalarial Drug Discovery” (PLoS ONE, 2015)
Among all 13,000 compounds or so, about 3,200 (25%) showed an effect of 50% or more. The list shows a part of the results.

test system: P. falciparum stage V gametocytes; design: BacTiter-Glo ATP luminescence viability of purified stage V gametocytes in 384-well plates, per cent inhibition versus DMSO; conditions: 48 h, 5 µM; inhibitor

Row | Structure (SMILES) | % Inhibition [%]
1 | CO/C(=C\C=C\c1cc2cc(Cl)c(Cl)cc2[nH]1)C(=O)NCCCN1CCN(c2cccc(OCC(=O)Nc3cccc(C(=O)c4ccccc4)c3)c2)CC1 [TCMDC-139411] | 32.5
2 | O=C(c1cccs1)N1N=C(c2cccs2)CC1c1cccc([N+](=O)[O-])c1 (stereo not drawn) [TCMDC-123688] | 10.72
3 | CN1CCN(c2ccnc3ccc(NC(=O)Nc4ccc5c(c4)CCC5=O)cc23)CC1 [TCMDC-139266] | 0.4556
4 | Cc1ccc(-n2c(=O)c3cccnc3n2CC(=O)Nc2cccc(C)c2C)cc1 [TCMDC-125161] | 23.17
5 | O=C(Nc1nc(-c2ccccn2)cc2ccccc12)c1cccc(Cl)c1 [TCMDC-123886] | 116.1
6 | O=C(/C=C/c1ccc(Cl)c(Cl)c1)N1CCC(CN2CCC(c3c(Br)[nH]c4ccccc34)CC2)CC1 [TCMDC-140652] | -44.15
7 | COc1cccc(-c2cc(-c3ccc(NC(=O)c4ccccc4)cc3)c3c(N)ncnc3n2)c1 [TCMDC-134855] | -19.07
8 | C=CCc1cc(Cc2cnc(N)nc2N)cc(CCC)c1OC [TCMDC-138039] | 23.16
9 | COc1cc(C2NCC3(CCOCC3)c3cc4c(cc32)OCCO4)cc(OC)c1OC (stereo not drawn) [TCMDC-125743] | -20.6
10 | CC(C)(C)NCCN(Cc1ccc(-c2ccc(C(F)(F)F)cc2)cc1)C(=O)Cn1c(CCc2cccc(F)c2F)nc(=O)c2c1CCC2 [TCMDC-140979] | 113.3
11 | CCOC(=O)c1ccc(NC(=O)NNC(=O)c2ccc(CCN3CCC(c4nc(COCC(F)(F)F)c(-c5ccc(F)cc5)o4)CC3)cc2)cc1 [TCMDC-131907] | 11.96
12 | O=C(CCCCCNC(=O)c1ccc(O)c(-c2cccc(C(F)(F)F)c2)c1)NCCN1CCCCC1 [TCMDC-140814] | -2.677
13 | CC(=O)Nc1nc(C(=O)Nc2cccc(-c3cccc(-c4nc5ccc(F)cc5[nH]4)c3)c2)cs1 [TCMDC-137124] | 18.32
14 | Cc1ccccc1N1CCN(c2ccc(C(=O)Nc3ccccc3)cn2)CC1 [TCMDC-134582] | 6.226
15 | O=C(NCCCCN1CCC(c2c[nH]c3ccc(-c4ccccc4)cc23)CC1)c1ccc(-c2ccccc2)cc1 [TCMDC-139064] | 108.8
16 | O=S(=O)(c1ccc(Cl)cc1Cl)N1CCCCC(c2ccc(C(F)(F)F)cc2)=N1 [TCMDC-134536] | 0.9055
17 | COc1ccc(Oc2cnc(N)nc2N)c(C(C)C)c1 [TCMDC-132471] | -12.02
18 | CN(c1ccc(NC(=O)Nc2cc(C(C)(C)C)on2)cc1)c1ccnc(NCCOC(=O)Nc2cc(C(C)(C)C)on2)n1 [TCMDC-141707] | 55.26
19 | Cc1c(CNCCCNc2nc3ccccc3[nH]2)[nH]c2cc(Cl)cc(Cl)c12 [TCMDC-139964] | 2.559
20 | CCc1c(C)nc(-n2nc(C)cc2NC(=O)c2ccc(OC)cc2OC)[nH]c1=O [TCMDC-124937] | 1.355
